Experimental data: PubChem BioAssay AID1159580 (chemical genetic matrix, 2015)
In all, about 5,500 compounds went through this assay and about 2,000 (36%) were called active. Inconclusive results (about 18%) are left out. Some of the results follow. Unmarked numbers belong to inactive results. Rule as the data show it: active = normalized growth mostly below about 0.91 (no sharp cut-off); inconclusive = no clear call, values can overlap the other calls; inactive = mostly above about 0.92.

Assay: chemical genetic growth profiling, strain panel (AID 1159580);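 also: tested at 20 µM; growth read once vehicle control cultures reached saturation at 30 °C; 1 = growth at the plate median or of vehicle wells; lower values mean less growth of the strain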
Conditions: S. cerevisiae deletion strains, growth OD

N#Cc1nn(-c2c(Cl)cc(C(F)(F)F)cc2Cl)c(N)c1S(=O)C(F)(F)F (stereo not drawn)
normalized growth (locus YAL021C, strain ccr4, hits give low values): 0.995 | normalized growth (locus YAL026C, strain drs2, hits give low values): 0.947 | normalized growth (locus YAL030W, strain snc1, hits give low values): 0.986 | normalized growth (locus YBL061C, strain skt5, hits give low values): 0.99 | normalized growth (locus YBR009C, strain hhf1, hits give low values): 0.895 (active) | normalized growth (locus YBR023C, strain chs3, hits give low values): 1 | normalized growth (locus YBR171W, strain sec66, hits give low values): 0.961 | normalized growth (locus YBR231C, strain swc5, hits give low values): 1.01 | normalized growth (locus YBR279W, strain paf1, hits give low values): 1 | normalized growth (locus YCL011C, strain gbp2, hits give low values): 0.951 | normalized growth (locus YCL016C, strain dcc1, hits give low values): 1.04 | normalized growth (locus YCL069W, strain vba3, hits give low values): 0.998 | normalized growth (locus YCR088W, strain abp1, hits give low values): 0.993 | normalized growth (locus YDL005C, strain med2, hits give low values): 0.987 | normalized growth (locus YDL040C, strain nat1, hits give low values): 0.982 | normalized growth (locus YDR001C, strain nth1, hits give low values): 0.992 | normalized growth (locus YDR069C, strain doa4, hits give low values): 0.965 | normalized growth (locus YDR137W, strain rgp1, hits give low values): 0.576 (active) | normalized growth (locus YDR159W, strain sac3, hits give low values): 0.888 | normalized growth (locus YDR195W, strain ref2): 1.15 [resistant] (active) | normalized growth (locus YDR297W, strain sur2, hits give low values): 0.961 | normalized growth (locus YDR334W, strain swr1, hits give low values): 0.962 | normalized growth (locus YDR335W, strain msn5, hits give low values): 1.01 | normalized growth (locus YDR392W, strain spt3, hits give low values): 0.785 | normalized growth (locus YEL003W, strain gim4, hits give low values): 0.936 | normalized growth (locus YEL037C, strain rad23, hits give low values): 0.986 | normalized growth (locus YEL061C, strain CIN8 (second series), hits give low values): 0.973 | normalized growth (locus YER015W, strain faa2, hits give low values): 0.955 | normalized growth (locus YER016W, strain bim1, hits give low values): 1.01 | normalized growth (locus YER111C, strain swi4, hits give low values): 1.01 | normalized growth (locus YER155C, strain BEM2 (second series), hits give low values): 1.02 | normalized growth (locus YFR010W, strain ubp6, hits give low values): 0.939 | normalized growth (locus YGL167C, strain pmr1, hits give low values): 0.966 | normalized growth (locus YGL173C, strain kem1, hits give low values): 0.979 | normalized growth (locus YGL227W, strain vid30, hits give low values): 0.99 | normalized growth (locus YGL240W, strain doc1, hits give low values): 0.959 | normalized growth (locus YGL253W, strain hxk2, hits give low values): 0.929 | normalized growth (locus YHR013C, strain ard1, hits give low values): 1.01 | normalized growth (locus YHR027C, strain rpn1, hits give low values): 0.968 | normalized growth (locus YHR030C, strain SLT2, hits give low values): 1.01 | normalized growth (locus YHR079C, strain IRE1, hits give low values): 1.02 | normalized growth (locus YHR142W, strain chs7, hits give low values): 0.956 | normalized growth (locus YJL092W, strain hpr5, hits give low values): 0.992 | normalized growth (locus YJL095W, strain BCK1 (second series), hits give low values): 0.983 | normalized growth (locus YJL095W, strain BCK1, hits give low values): 0.991 | normalized growth (locus YJL115W, strain asf1, hits give low values): 0.99 | normalized growth (locus YJL129C, strain trk1, hits give low values): 1.01 | normalized growth (locus YJL154C, strain vps35, hits give low values): 0.978 | normalized growth (locus YJL164C, strain tpk1, hits give low values): 0.926 | normalized growth (locus YJL166W, strain qcr8, hits give low values): 0.94 | normalized growth (locus YJR066W, strain TOR1, hits give low values): 0.962 | normalized growth (locus YKL160W, strain elf1, hits give low values): 1.03 | normalized growth (locus YKR026C, strain gcn3, hits give low values): 0.98 | normalized growth (locus YKR091W, strain srl3, hits give low values): 0.989 | normalized growth (locus YLL001W, strain dnm1, hits give low values): 0.918 | normalized growth (locus YLL026W, hits give low values): 0.984 | normalized growth (locus YLL041C, strain sdh2, hits give low values): 0.996 | normalized growth (locus YLR027C, strain aat2, hits give low values): 0.955 | normalized growth (locus YLR113W, strain HOG1, hits give low values): 0.964 | normalized growth (locus YLR221C, strain rsa3, hits give low values): 0.89 (active) | normalized growth (locus YLR258W, strain gsy2, hits give low values): 1.01 | normalized growth (locus YLR262C, strain YPT6 (second series), hits give low values): 0.521 (active) | normalized growth (locus YLR320W, strain mms22, hits give low values): 0.907 | normalized growth (locus YLR342W, strain FKS1, hits give low values): 0.889 (active) | normalized growth (locus YLR357W, strain rsc2, hits give low values): 0.979 | normalized growth (locus YLR370C, strain arc18, hits give low values): 1.01 | normalized growth (locus YLR384C, strain iki3, hits give low values): 1.01 | normalized growth (locus YML120C, strain ndi1, hits give low values): 0.909 (active) | normalized growth (locus YMR058W, strain fet3, hits give low values): 0.952 | normalized growth (locus YMR125W, strain sto1, hits give low values): 1.03 | normalized growth (locus YMR129W, hits give low values): 1.01 | normalized growth (locus YMR205C, strain PFK2, hits give low values): 0.981 | normalized growth (locus YMR231W, strain pep5, hits give low values): 0.998 | normalized growth (locus YNL071W, strain lat1, hits give low values): 0.978 | normalized growth (locus YNL183C, strain NPR1, hits give low values): 0.951 | normalized growth (locus YNL209W, strain ssb2, hits give low values): 0.995 | normalized growth (locus YNL248C, strain rpa49, hits give low values): 1.01 | normalized growth (locus YNL322C, strain KRE1 (second series), hits give low values): 1 | normalized growth (locus YNR049C, strain mso1, hits give low values): 1 | normalized growth (locus YOR001W, strain rrp6, hits give low values): 0.901 | normalized growth (locus YOR070C, strain gyp1, hits give low values): 1 | normalized growth (locus YOR080W, strain dia2, hits give low values): 0.991 | normalized growth (locus YOR083W, strain WHI5, hits give low values): 0.941 | normalized growth (locus YOR106W, strain vam3, hits give low values): 0.981 | normalized growth (locus YOR231W, strain MKK1, hits give low values): 1 | normalized growth (locus YOR265W, strain rbl2, hits give low values): 0.967 | normalized growth (locus YOR270C, strain vph1, hits give low values): 0.794 | normalized growth (locus YOR290C, strain snf2, hits give low values): 1.02 | normalized growth (locus YPL051W, strain arl3, hits give low values): 1.04 | normalized growth (locus YPL078C, strain atp4, hits give low values): 0.99 | normalized growth (locus YPL106C, strain sse1, hits give low values): 1.15 | normalized growth (locus YPL240C, strain hsp82, hits give low values): 0.996 | normalized growth (locus YPL256C, strain CLN2, hits give low values): 1.04
